Laboratory results: PubChem BioAssay (EPA / NIEHS)
Inconclusive results are not listed. Active and inactive are the calls of the source. How the source made its calls: active means hit-call score of the fitted dose curve at least 0.9, where 1 is the maximum; inconclusive means response in the unintended direction; inactive means score below 0.9.

Key:
[1] = biological target: rat CYP2C12, Cyp2c12 (gene 25011) (UniProt P11510); experiment: NVS_ADME_rCYP2C12: NovaScreen (NVS) CYP450-related Enzyme Activity (ADME) Assay for rat CYP2C12 (AID 2283119)
In short: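 Fluorescent-substrate turnover by recombinant rat CYP2C12, measured at 0.5 h, normalized to acetonitrile vehicle. Chemicals screened first at a single 10 uM concentration in duplicate, with concentration series for actives.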

[2] = biological target: rat CYP2D2, Cyp2d26 (gene 25053) (UniProt P10634); experiment: NVS_ADME_rCYP2D2: NovaScreen (NVS) CYP450-related Enzyme Activity (ADME) Assay for rat CYP2D2 (AID 2283124)
In short: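 Single-concentration duplicate testing at 10 uM, followed by concentration-response (top 20 uM) for chemicals passing threshold. Enzyme activity of the recombinant rat isoform measured by fluorescence after 0.75 h, acetonitrile as baseline.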

[3] = system: rat CYP3A1, gene 25642; experiment: NVS_ADME_rCYP3A1: NovaScreen (NVS) CYP450-related Enzyme Activity (ADME) Assay for rat CYP3A1 (AID 2283126)
In short: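 Compounds went first at 10 uM duplicate, then to series with 20 uM maximum. Fluorescence from substrate turnover by the recombinant enzyme was measured 0.5 h post-dosing, inhibition scored against acetonitrile vehicle.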

[4] = biological target: rat CYP3A2, Cyp3a2 (gene 266682) (UniProt P05183); experiment: NVS_ADME_rCYP3A2: NovaScreen (NVS) CYP450-related Enzyme Activity (ADME) Assay for rat CYP3A2 (AID 2283128)
In short: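 Fluorescence readout of extracted rat CYP3A2 activity 0.5 h post-dose, acetonitrile as negative control. Single-point testing in duplicate at 10 uM, followed by concentration series to a 20 uM maximum for actives.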

[5] = biological target: human Acetylcholinesterase (AChE), ACHE (gene 43) (UniProt P22303); experiment: NVS_ENZ_hAChE: NovaScreen (NVS) Enzymatic Assay for human Acetylcholinesterase (AChE) (AID 2283129)
In short: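 Actives from a duplicate single-point screen (25 uM) were followed up in concentration series. Enzyme activity read by absorbance (colorimetric) 0.33 hour after dosing, cell-free, normalized to DMSO, with loss of signal scored.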

[6] = biological target: human AMP-activated Protein Kinase, alpha 1 (AMPKa1), PRKAA1 (gene 5562) (UniProt Q13131); experiment: NVS_ENZ_hAMPKa1: NovaScreen (NVS) Enzymatic Assay for human AMP-activated Protein Kinase, alpha 1 (AMPKa1) (AID 2283130)
In short: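 Compounds were screened in duplicate at 25 uM, and those reaching ~30% inhibition were titrated up to 50 uM. The enzyme was recombinant human AMPKα1, and kinase turnover was read by fluorescence/mobility shift 1 h post-dosing as loss of signal versus DMSO.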

[7] = biological target: human AKT serine/threonine Kinase 1 (AKT1), AKT1 (gene 207) (UniProt P31749); experiment: NVS_ENZ_hAKT1: NovaScreen (NVS) Enzymatic Assay for human AKT serine/threonine Kinase 1 (AKT1) (AID 2283138)
In short: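 A biochemical assay with recombinant enzyme and specific substrate, read by fluorescence intensity with mobility-shift separation 1 hour after dosing. Actives from 25 uM duplicate screening were titrated up to 50 uM against DMSO baseline.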

[8] = biological target: human AKT serine/threonine Kinase 2 (AKT2), AKT2 (gene 208) (UniProt P31751); experiment: NVS_ENZ_hAKT2: NovaScreen (NVS) Enzymatic Assay for human AKT serine/threonine Kinase 2 (AKT2) (AID 2283141)
In short: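 Cell-free fluorescence/electrophoretic mobility shift readout of recombinant human AKT2 activity, 1 h after chemical dosing. Duplicate primary screen at 25 uM, then singleton concentration-response up to 50 uM; loss of signal versus DMSO baseline.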

[9] = system: rat CYP2B1, gene 24300; experiment: NVS_ADME_rCYP2B1: NovaScreen (NVS) CYP450-related Enzyme Activity (ADME) Assay for rat CYP2B1 (AID 2283117)
In short: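 Cell-free fluorescence enzyme assay, recombinant rat CYP2B1, 0.75 h after dosing. Single-concentration duplicates at 10 uM preceded concentration series (max 20 uM) for actives; acetonitrile as negative-control baseline.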

[10] = biological target: rat CYP2C11, Cyp2c11 (gene 29277) (UniProt P08683); experiment: NVS_ADME_rCYP2C11: NovaScreen (NVS) CYP450-related Enzyme Activity (ADME) Assay for rat CYP2C11 (AID 2283118)
In short: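 Screened first at 10 uM in duplicate, hits followed by concentration-response. Recombinant rat enzyme activity monitored by fluorescence 0.33 h post-dosing, normalised to acetonitrile negative control.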

[11] = system: rat CYP2C6, gene 293989; experiment: NVS_ADME_rCYP2C6: NovaScreen (NVS) CYP450-related Enzyme Activity (ADME) Assay for rat CYP2C6 (AID 2283120)
In short: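 Compounds first tested in duplicate at 10 uM, hits (e.g. 30% inhibition) re-run in singleton dose series to a 20 uM top concentration. Enzyme activity of recombinant rat CYP2C6 measured via fluorescent substrate turnover after 1 h; acetonitrile baseline.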

[12] = biological target: rat CYP2D1, Cyp2d1 (gene 266684) (UniProt P10633); experiment: NVS_ADME_rCYP2D1: NovaScreen (NVS) CYP450-related Enzyme Activity (ADME) Assay for rat CYP2D1 (AID 2283122)
In short: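 Rat CYP2D1 enzyme activity measured by fluorescence intensity in a cell-free format, 0.75 h post-dosing, acetonitrile as negative control. Screening at 10 uM in duplicate, with actives followed in concentration series up to 20 uM.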

[13] = biological target: human Caspase 5 (CASP5), CASP5 (gene 838) (UniProt P51878); experiment: NVS_ENZ_hCASP5: NovaScreen (NVS) Enzymatic Assay for human Caspase 5 (CASP5) (AID 2283137)
In short: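 Caspase 5 enzyme activity, detected as fluorescence signal loss, is measured in a biochemical format using E. coli-expressed protein. Reading occurs 2 hours post-dosing. Screening runs at 25 uM, with confirmed actives titrated to 50 uM maximum.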

[14] = biological target: human Beta-secretase (BACE), BACE1 (gene 23621) (UniProt P56817); experiment: NVS_ENZ_hBACE: NovaScreen (NVS) Enzymatic Assay for human Beta-secretase (BACE) (AID 2283140);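 further: hits are inhibitors that reduce fluorescent substrate signal versus DMSO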
In short: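 Enzyme activity of SF9-produced BACE1 is measured cell-free by fluorescence, 1 hour post dosing, normalised to DMSO. Screening used 25 uM in duplicate, with concentration-response follow-up for actives.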

[15] = biological target: rat CYP2A2, Cyp2a2 (gene 24895) (UniProt P15149); experiment: NVS_ADME_rCYP2A2: NovaScreen (NVS) CYP450-related Enzyme Activity (ADME) Assay for rat CYP2A2 (AID 2283116)
In short: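 Compounds first tested in duplicate at 10 uM, then in singleton concentration series up to 20 uM when over threshold. Activity of the recombinant enzyme read by fluorescence at 0.2 h, normalised to acetonitrile vehicle.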

[16] = biological target: Caspase-3 (Homo sapiens) (UniProt P42574); experiment: NVS_ENZ_hCASP3: NovaScreen (NVS) Enzymatic Assay for human Caspase 3 (CASP3) (AID 2283139)
In short: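 Single-concentration screening at 25 uM in duplicate, with concentration-response follow-up to a 50 uM maximum for chemicals passing the threshold. Caspase-3 (human, E. coli-expressed) activity was read as substrate fluorescence after 1 h, with loss of signal relative to DMSO.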

[17] = biological target: Caspase-1 (Homo sapiens) (UniProt P29466); experiment: NVS_ENZ_hCASP1: NovaScreen (NVS) Enzymatic Assay for human Caspase 1 (CASP1) (AID 2283132)
In short: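 Compounds were first tested in duplicate at 25 uM, with follow-up concentration series up to 50 uM. The bacterially expressed enzyme was read by fluorescence at 1 h post-dosing. Signal loss versus DMSO baseline indicates reduced enzyme activity.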

[18] = biological target: human Caspase 2 (CASP2), CASP2 (gene 835) (UniProt P42575); experiment: NVS_ENZ_hCASP2: NovaScreen (NVS) Enzymatic Assay for human Caspase 2 (CASP2) (AID 2283135)
In short: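 Single-point duplicate testing at 25 uM preceded concentration series topping at 50 uM. Activity of the recombinant E. coli-derived protease was followed by fluorescent substrate cleavage 1 h post-dosing, relative to DMSO.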

[19] = biological target: human Acid Phosphatase 1 (ACP1), ACP1 (gene 52) (UniProt P24666); experiment: NVS_ENZ_hACP1: NovaScreen (NVS) Enzymatic Assay for human Acid Phosphatase 1 (ACP1) (AID 2283136)
In short: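 Cell-free fluorescence read-out of phosphatase activity, substrate and product separated by mobility shift, taken 1.5 h after compound addition; protein produced in Sf9. Single 25 uM duplicate screen, followed by concentration series for actives, scored as signal loss relative to DMSO.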

Chain of rat CYP2C12, Cyp2c12 (gene 25011) (P11510 whole entry, looked up): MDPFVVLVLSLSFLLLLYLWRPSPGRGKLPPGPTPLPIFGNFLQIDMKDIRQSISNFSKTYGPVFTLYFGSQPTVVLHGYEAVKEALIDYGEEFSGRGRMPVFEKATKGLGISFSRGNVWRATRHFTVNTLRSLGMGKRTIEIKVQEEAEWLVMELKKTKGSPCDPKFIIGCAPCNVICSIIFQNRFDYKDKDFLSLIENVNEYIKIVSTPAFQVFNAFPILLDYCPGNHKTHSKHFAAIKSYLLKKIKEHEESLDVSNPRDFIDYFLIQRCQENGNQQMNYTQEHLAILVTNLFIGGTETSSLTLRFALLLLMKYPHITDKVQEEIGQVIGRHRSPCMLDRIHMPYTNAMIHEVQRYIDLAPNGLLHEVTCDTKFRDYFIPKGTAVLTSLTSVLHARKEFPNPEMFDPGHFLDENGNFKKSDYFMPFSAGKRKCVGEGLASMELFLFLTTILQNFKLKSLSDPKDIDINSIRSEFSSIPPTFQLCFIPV
Chain of rat CYP2D2, Cyp2d26 (gene 25053) (P10634 whole entry, looked up, canonical isoform): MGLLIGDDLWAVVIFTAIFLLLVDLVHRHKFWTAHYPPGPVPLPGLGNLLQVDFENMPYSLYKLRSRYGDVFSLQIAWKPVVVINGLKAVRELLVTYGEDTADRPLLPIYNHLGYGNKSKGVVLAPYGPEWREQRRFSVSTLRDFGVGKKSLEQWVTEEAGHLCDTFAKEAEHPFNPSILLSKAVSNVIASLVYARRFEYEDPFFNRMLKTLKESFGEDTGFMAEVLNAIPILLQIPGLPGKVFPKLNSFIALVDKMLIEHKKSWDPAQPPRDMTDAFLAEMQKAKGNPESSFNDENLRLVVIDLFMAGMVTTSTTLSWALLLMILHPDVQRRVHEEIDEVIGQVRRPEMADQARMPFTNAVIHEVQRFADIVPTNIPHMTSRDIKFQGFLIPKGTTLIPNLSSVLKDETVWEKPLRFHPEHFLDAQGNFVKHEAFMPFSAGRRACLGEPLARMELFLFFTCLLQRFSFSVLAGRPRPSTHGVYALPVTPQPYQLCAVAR
Chain of human Acetylcholinesterase (AChE), ACHE (gene 43) (P22303 whole entry, looked up): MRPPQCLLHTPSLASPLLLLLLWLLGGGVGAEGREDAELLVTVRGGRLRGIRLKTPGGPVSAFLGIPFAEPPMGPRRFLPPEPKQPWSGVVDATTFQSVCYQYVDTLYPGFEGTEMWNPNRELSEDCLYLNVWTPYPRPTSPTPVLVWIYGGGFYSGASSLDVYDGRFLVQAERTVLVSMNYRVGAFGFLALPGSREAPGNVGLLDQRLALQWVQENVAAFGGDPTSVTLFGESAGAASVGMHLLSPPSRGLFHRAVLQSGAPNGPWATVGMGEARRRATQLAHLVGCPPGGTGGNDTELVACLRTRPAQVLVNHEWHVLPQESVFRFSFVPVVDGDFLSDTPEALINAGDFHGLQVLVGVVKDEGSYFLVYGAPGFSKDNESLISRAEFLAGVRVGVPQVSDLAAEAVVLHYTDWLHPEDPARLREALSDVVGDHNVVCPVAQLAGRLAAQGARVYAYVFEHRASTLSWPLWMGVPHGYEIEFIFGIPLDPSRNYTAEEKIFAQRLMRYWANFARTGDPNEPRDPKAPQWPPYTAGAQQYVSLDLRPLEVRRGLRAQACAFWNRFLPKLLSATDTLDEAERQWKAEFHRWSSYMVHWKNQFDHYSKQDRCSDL
Chain of human Beta-secretase (BACE), BACE1 (gene 23621) (P56817 whole entry, looked up): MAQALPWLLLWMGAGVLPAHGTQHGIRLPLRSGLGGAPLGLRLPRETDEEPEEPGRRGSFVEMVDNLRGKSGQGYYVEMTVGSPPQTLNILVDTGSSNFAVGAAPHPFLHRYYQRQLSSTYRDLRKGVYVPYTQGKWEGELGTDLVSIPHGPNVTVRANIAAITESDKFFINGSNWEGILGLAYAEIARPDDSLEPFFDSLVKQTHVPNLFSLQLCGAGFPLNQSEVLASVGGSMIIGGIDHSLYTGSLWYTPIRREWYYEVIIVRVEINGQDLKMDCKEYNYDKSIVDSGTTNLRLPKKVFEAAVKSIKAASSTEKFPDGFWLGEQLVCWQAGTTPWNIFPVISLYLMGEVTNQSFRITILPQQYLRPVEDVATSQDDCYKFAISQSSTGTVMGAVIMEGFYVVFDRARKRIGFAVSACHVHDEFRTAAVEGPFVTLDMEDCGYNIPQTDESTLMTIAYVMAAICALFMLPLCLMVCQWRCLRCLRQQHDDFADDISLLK
Chain of human AKT serine/threonine Kinase 2 (AKT2), AKT2 (gene 208) (P31751 whole entry, looked up): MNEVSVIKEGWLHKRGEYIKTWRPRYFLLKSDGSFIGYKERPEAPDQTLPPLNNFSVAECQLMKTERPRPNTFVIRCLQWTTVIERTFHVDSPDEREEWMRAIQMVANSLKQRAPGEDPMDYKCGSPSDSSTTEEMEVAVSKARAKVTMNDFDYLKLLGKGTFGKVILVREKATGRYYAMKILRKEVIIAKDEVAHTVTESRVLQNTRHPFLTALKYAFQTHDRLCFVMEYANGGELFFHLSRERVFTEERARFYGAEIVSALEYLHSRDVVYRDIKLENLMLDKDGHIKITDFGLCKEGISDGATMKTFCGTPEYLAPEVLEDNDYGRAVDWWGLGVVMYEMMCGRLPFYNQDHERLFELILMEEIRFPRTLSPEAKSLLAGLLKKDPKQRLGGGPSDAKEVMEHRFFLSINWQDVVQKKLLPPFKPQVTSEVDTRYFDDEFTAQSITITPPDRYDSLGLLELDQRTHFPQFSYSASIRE
Chain of human AKT serine/threonine Kinase 1 (AKT1), AKT1 (gene 207) (P31749 whole entry, looked up): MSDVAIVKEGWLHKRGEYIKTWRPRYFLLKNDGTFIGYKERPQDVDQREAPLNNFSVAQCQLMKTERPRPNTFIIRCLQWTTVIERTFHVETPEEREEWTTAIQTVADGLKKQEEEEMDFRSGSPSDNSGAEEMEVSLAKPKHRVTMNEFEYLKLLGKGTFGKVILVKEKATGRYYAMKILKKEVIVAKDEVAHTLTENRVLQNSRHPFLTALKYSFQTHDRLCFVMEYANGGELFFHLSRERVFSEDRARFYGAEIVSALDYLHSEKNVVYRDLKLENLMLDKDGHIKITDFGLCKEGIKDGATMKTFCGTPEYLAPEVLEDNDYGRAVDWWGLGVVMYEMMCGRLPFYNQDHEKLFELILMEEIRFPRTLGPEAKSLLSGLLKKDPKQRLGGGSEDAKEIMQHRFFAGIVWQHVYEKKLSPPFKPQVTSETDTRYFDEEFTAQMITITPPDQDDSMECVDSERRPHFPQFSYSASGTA
Chain of rat CYP3A2, Cyp3a2 (gene 266682) (P05183 whole entry, looked up): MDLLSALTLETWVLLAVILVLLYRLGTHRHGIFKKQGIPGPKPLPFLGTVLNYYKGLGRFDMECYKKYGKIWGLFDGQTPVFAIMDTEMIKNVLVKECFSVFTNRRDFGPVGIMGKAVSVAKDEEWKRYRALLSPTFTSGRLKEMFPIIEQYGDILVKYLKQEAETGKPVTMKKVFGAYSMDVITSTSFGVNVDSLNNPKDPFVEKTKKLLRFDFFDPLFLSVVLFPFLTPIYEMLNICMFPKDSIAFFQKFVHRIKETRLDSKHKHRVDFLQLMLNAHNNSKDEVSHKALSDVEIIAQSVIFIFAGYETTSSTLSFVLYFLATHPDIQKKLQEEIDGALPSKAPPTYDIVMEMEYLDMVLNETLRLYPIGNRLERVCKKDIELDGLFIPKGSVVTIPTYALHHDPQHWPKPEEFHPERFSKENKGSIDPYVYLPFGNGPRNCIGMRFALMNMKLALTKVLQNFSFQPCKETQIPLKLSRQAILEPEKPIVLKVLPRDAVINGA
Chain of human AMP-activated Protein Kinase, alpha 1 (AMPKa1), PRKAA1 (gene 5562) (Q13131 whole entry, looked up): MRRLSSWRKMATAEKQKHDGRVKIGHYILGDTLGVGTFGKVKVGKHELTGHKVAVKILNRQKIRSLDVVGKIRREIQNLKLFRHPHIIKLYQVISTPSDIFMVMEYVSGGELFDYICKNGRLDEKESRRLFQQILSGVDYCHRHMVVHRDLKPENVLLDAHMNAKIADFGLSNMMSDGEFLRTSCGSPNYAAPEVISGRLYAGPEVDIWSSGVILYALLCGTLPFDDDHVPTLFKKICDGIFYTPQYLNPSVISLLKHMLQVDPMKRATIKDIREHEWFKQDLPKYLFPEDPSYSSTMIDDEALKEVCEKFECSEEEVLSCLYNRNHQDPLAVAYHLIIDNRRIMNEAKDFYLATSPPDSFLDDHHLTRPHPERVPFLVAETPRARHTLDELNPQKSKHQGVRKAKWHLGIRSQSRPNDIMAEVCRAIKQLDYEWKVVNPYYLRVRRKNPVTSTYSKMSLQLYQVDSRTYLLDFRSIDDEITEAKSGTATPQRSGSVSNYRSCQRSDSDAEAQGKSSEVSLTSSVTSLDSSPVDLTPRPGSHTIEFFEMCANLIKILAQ
Chain of rat CYP2C11, Cyp2c11 (gene 29277) (P08683 whole entry, looked up): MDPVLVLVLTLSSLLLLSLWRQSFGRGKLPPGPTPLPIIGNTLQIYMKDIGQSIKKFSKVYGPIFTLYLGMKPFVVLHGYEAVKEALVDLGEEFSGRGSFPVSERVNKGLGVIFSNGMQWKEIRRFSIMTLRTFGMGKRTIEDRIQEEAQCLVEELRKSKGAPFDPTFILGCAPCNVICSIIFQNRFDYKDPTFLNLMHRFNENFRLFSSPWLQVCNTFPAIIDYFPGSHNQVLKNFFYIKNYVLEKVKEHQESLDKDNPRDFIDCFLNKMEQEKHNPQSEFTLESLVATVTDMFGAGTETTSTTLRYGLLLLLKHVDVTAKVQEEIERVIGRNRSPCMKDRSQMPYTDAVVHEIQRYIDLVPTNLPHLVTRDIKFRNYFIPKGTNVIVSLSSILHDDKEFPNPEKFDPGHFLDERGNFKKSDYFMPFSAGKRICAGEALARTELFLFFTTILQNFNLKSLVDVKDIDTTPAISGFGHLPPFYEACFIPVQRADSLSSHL
Chain of Caspase-3 (Homo sapiens) (P42574 whole entry, looked up): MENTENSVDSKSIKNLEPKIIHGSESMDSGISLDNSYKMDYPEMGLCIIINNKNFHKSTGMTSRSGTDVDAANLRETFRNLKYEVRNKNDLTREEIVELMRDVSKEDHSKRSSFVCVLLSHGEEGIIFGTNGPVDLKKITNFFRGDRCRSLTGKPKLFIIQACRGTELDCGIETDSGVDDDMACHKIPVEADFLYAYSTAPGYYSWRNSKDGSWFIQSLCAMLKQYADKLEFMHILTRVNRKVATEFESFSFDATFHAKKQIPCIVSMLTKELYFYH

N#Cc1c(Cl)c(Cl)c(Cl)c(C#N)c1Cl
outcome [1]: inactive | outcome [2]: inactive | AC50 [3]: 1.22 µM (active) | AC50 [4]: 0.241 µM (active) | outcome [5]: inactive | AC50 [6]: 4.96 µM (active) | outcome [7]: inactive | outcome [8]: inactive

Clc1ccccc1-c1nnc(-c2ccccc2Cl)nn1
outcome [8]: inactive

Oc1ccc(Cl)cc1Cc1ccccc1
AC50 [9]: 6.42 µM (active) | AC50 [10]: 7.16 µM (active) | AC50 [11]: 5.19 µM (active) | AC50 [12]: 10 µM (active) | AC50 [2]: 5.11 µM (active) | AC50 [3]: 8.2 µM (active) | outcome [6]: inactive | outcome [13]: inactive | outcome [7]: inactive | AC50 [14]: 18.9 µM (active) [middle of 6 runs]

COP(=S)(OC)Oc1ccc([N+](=O)[O-])cc1
AC50 [15]: 5.69 µM (active) | AC50 [10]: 2.77 µM (active) | AC50 [1]: 6.47 µM (active) | AC50 [11]: 0.344 µM (active) | AC50 [3]: 6.49 µM (active) | AC50 [4]: 4.97 µM (active) | outcome [5]: inactive

Cc1cc(C)nc(NC(=O)NS(=O)(=O)c2ccccc2C(=O)OC2COC2)n1
outcome [8]: inactive

C[C@H]1[C@H](c2ccc(Cl)cc2)SC(=O)N1C(=O)NC1CCCCC1
outcome [16]: inactive

CC[C@H](C)[C@H]1O[C@]2(C=C[C@@H]1C)C[C@@H]1C[C@@H](C/C=C(\C)[C@@H](O[C@H]3C[C@H](OC)[C@@H](O[C@H]4C[C@H](OC)[C@@H](O)[C@H](C)O4)[C@H](C)O3)[C@@H](C)/C=C/C=C3\CO[C@@H]4[C@H](O)C(C)=C[C@@H](C(=O)O1)[C@]34O)O2 (tested in a mixture with another compound)
outcome [15]: inactive | outcome [9]: inactive | AC50 [2]: 2.23 µM (active) | AC50 [3]: 8.86 µM (active) | AC50 [6]: 31.2 µM (active)

[2H]C1([2H])[n+]2ccccc2-c2cccc[n+]2C1([2H])[2H]
outcome [1]: inactive | AC50 [2]: 10 µM (active) | outcome [5]: inactive

CC1(C)C(C=C(Cl)Cl)C1C(=O)OC(C#N)c1ccc(F)c(Oc2ccccc2)c1 (configuration not stated)
outcome [17]: inactive | AC50 [14]: 3.31 µM (active)

CN1CSC(=S)N(C)C1
AC50 [9]: 3.9 µM (active) | outcome [17]: inactive | outcome [8]: inactive

O=C(Nc1ccccc1)Nc1cnns1
outcome [1]: inactive | AC50 [12]: 8.7 µM (active) | AC50 [2]: 4.41 µM (active) | AC50 [14]: 10.7 µM (active)

CNC(=O)Oc1ccccc1OC(C)C
outcome [1]: inactive | AC50 [5]: 25 µM (active)

CCC(C)(C)C(=O)OC1=C(c2ccc(Cl)cc2Cl)C(=O)OC12CCCCC2
AC50 [14]: 17.6 µM (active)

COC(=O)c1ccccc1CS(=O)(=O)NC(=O)Nc1nc(OC)cc(OC)n1
outcome [7]: inactive

C#CCN1C(=O)COc2cc(F)c(N3C(=O)C4=C(CCCC4)C3=O)cc21
AC50 [4]: 5.33 µM (active) | outcome [18]: inactive | outcome [19]: inactive
